From PubChem
LGR2 antag = inhibitors of bursicon-induced Drosophila LGR2 receptor cAMP signaling; HEK293 LGR2, CRE-luciferase, bursicon-stimulated, 4 h; inhibition, % at 9.99 µM; hit rate 0.35% among 380,000;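 active = drop in luminescence signal, shown as inhibition above about 50% in the replicate tests, limit read from the data, passing the limit was not always enough; inconclusive = probably only some replicates passing the limit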;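 note: agonist challenge used bursicon conditioned medium at about half maximal strength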
PAX8 inh HTS = inhibitors of PAX8 transcriptional activity in RMG-I cells; hit rate 1.2% among 360,000; inhibition, % at 12.6 µM; RMG-I TPO-luciferase reporter, SteadyGlo, 24 h; AID 652154;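 active = mean replicate inhibition at least 60% with every replicate also reaching 60%; inconclusive = only one of the two criteria is met; inactive = mean below 60% and not all replicates reaching 60%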;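 note: luciferase light reporting Pax8 driven TPO promoter activity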
TROY signal inh = TROY signaling inhibition. Q293 LMP1-TROYcd NF-kB luciferase reporter, 4 h. inhibition, % at 10 µM. hit rate 0.98% among 360,000;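 active = compounds whose plate-normalised and pattern-corrected inhibition of the luciferase reporter signal at the single screening dose is 50% or more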
EWS-Fli inh = blocks EWS/Fli oncoprotein-driven transcription; A673 NR0B1-luciferase reporter, viability-normalised; inhibition, % at 12.6 µM; hit rate 0.67% among 350,000;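 active = mean inhibition of at least 50% after viability correction, with every replicate also passing that limit; inconclusive = mean reaches 50% but only one of two replicates passes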;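 note: firefly luciferase signal divided by Alamar Blue viability fluorescence both relative to DMSO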
LMP1 NFkB inh = inhibitors of Epstein-Barr LMP1-induced NF-kappaB reporter; LMP1-induced NF-kappaB luciferase reporter cells, luminescence; inhibition, % at 12.5 µM; hit rate 0.69% among 350,000; in the data active = inhibition above about 41%; inconclusive = no clear call, values can overlap the other calls
TWEAK Fn14 block = blocks TWEAK-Fn14 interaction in a reporter cell assay; hit rate 2% among 360,000; TWEAK-stimulated Fn14 reporter cells, luciferase luminescence, 8 h; inhibition, % at 10 µM; in the data active = inhibition above about 50%
Each line names hits and unclear results; the compound was inactive in the other large screens. Rows were chosen to be rich in hits. Some 3.2% of all compounds tested hit in one or more screens of this group.

CC(C)CC#Cc1ccc([C@H]2[C@@H](CO)N3C(=O)CN(C(=O)c4ccccn4)C[C@@H]23)cc1	none (no result: PAX8 inh HTS, TROY signal inh, LMP1 NFkB inh, TWEAK Fn14 block)
Cc1ccc(S(=O)(=O)N(C)C[C@@H]2Oc3c(cccc3N(C)C)C(=O)N([C@H](C)CO)C[C@H]2C)cc1	none (no result: TROY signal inh, LMP1 NFkB inh, TWEAK Fn14 block)
CCc1ccc(OCCOCCN2CCN(C)CC2)cc1	none
CN1c2ccc(C3=CCCCC3)cc2[C@H]2[C@H](CCN2S(=O)(=O)c2ccccc2F)[C@@H]1CO	none (no result: TROY signal inh, LMP1 NFkB inh, TWEAK Fn14 block)
COc1ccc(N(C(=O)CCl)C(C(=O)NC2CCCCC2)c2cccnc2)cc1 (configuration not stated)	PAX8 inh HTS 113.1, LMP1 NFkB inh 62.4 (no result: EWS-Fli inh)
C[C@H](CO)N1C[C@H](C)[C@H](CN(C)C(=O)Nc2ccc(F)cc2)OCCCC[C@H](C)Oc2ccc(NC(=O)Nc3ccc(F)cc3)cc2C1=O	LGR2 antag 53 (no result: TROY signal inh, LMP1 NFkB inh, TWEAK Fn14 block)
Cc1nc2c(=O)n(C)c(=O)n(C)c2nc1Cl	PAX8 inh HTS 111, EWS-Fli inh 59, TWEAK Fn14 block 50
Cc1cccc(-c2nc(S(=O)(=O)c3ccc(F)cc3)c(NCCCN3CCOCC3)o2)c1	TWEAK Fn14 block 78
Cc1nc(SCC(=O)Nc2nc3ccccc3s2)n[nH]1	none
C[C@@H]1CN([C@H](C)CO)C(=O)c2cc(NC(=O)Nc3ccc(C(F)(F)F)cc3)ccc2O[C@H]1CN(C)S(=O)(=O)c1cccs1	none
CCOc1cc(NCc2ccccc2)c2ncn(C(C)C)c2c1	PAX8 inh HTS 76.6
COc1ccc(CCNC(=O)c2ccc(CS(=O)(=O)c3ccc(Cl)cc3)o2)cc1OC	none (no result: PAX8 inh HTS, EWS-Fli inh)
CC(C)NC(=O)N[C@@H]1CC[C@H](CCNC(=O)C2CCC2)O[C@H]1CO	none (no result: TROY signal inh, LMP1 NFkB inh, TWEAK Fn14 block)
COc1cc(-c2cc3nc(NCCOc4ccccc4)ccn3n2)cc(OC)c1OC	TWEAK Fn14 block 58 (no result: LMP1 NFkB inh)
CCC(=O)N1C[C@H](C)[C@@H](OC)CN(C)C(=O)c2ccc(NC(=O)Nc3ccc(Cl)cc3)cc2OC[C@@H]1C	EWS-Fli inh 53 (no result: PAX8 inh HTS, TROY signal inh, LMP1 NFkB inh, TWEAK Fn14 block)
CCc1noc(C)c1C(=O)OC(C)C(=O)c1c(C)[nH]c2ccccc12 (configuration not stated)	none
O=C(N/N=C/c1cccc2ccccc12)c1cc(C2CC2)[nH]n1	LMP1 NFkB inh 52.6
CCN(CC)S(=O)(=O)c1ccc(N/N=C/c2ccc(O)cc2O)nc1	PAX8 inh HTS 72, LMP1 NFkB inh 57 (no result: EWS-Fli inh)
Cc1ccnc2nc(C(=O)Nc3nc4ccccc4s3)nn12	TWEAK Fn14 block 67
O=C(O)c1ccc(S(=O)(=O)/N=C2\C=C(Nc3ccccc3F)C(=O)c3ccccc32)cc1	LGR2 antag 101.0, EWS-Fli inh inconclusive, TWEAK Fn14 block 96.4
CCC(C)(C)NC(=O)c1ccc(Sc2nncn2C)c([N+](=O)[O-])c1	none
C[C@H]1CCCCO[C@@H](CN(C)C(=O)Cc2ccccc2)[C@@H](C)CN([C@@H](C)CO)C(=O)c2cc(NS(=O)(=O)c3cn(C)cn3)ccc2O1	none (no result: TROY signal inh, LMP1 NFkB inh, TWEAK Fn14 block)
COc1ccc(CCC(=O)Nc2ccc(C)c([N+](=O)[O-])c2)cc1	LMP1 NFkB inh 62.0 (no result: LGR2 antag)
CC(=O)N(C)C[C@@H]1Oc2ncc(C#Cc3cccc(F)c3)cc2C(=O)N([C@H](C)CO)C[C@H]1C	none (no result: PAX8 inh HTS, TROY signal inh, LMP1 NFkB inh, TWEAK Fn14 block)
COc1ccc2[nH]c(C)c(CCN3C(=O)OC(C)(C)C3(C)O)c2c1 (configuration not stated)	LMP1 NFkB inh 90.1
CC1CCCCC1NC(=O)COC(=O)c1c2c(nc3ccccc13)/C(=C/c1ccco1)CC2 (configuration not stated)	TWEAK Fn14 block 50 (no result: LGR2 antag)
Cc1nc2cc(N3CCN(C)CC3)c(NC(=O)Cc3ccccc3)cc2c(=O)n1Cc1ccccc1	TROY signal inh 59, TWEAK Fn14 block 87 (no result: LGR2 antag, PAX8 inh HTS, EWS-Fli inh)
CC(=O)N=c1sc2cc(C)ccc2n1C	TWEAK Fn14 block 52 (no result: PAX8 inh HTS, EWS-Fli inh)
Cn1cnnc1Sc1ccc(/C=C/C(=O)c2ccc(O)cc2)cc1[N+](=O)[O-]	LGR2 antag 66.0, EWS-Fli inh 69.2, TWEAK Fn14 block 90.2
NC(=O)c1cc2c3ccccc3ccn2c1-c1ccccc1	TWEAK Fn14 block 52
O=c1c2c(nc3c(-c4ccc(Cl)cc4)c[nH]n13)CCCC2	LMP1 NFkB inh 53 (no result: LGR2 antag, EWS-Fli inh)
Cc1ccc(OCC(=O)c2cc(C)n(CC(F)(F)F)c2C)c([N+](=O)[O-])n1	none (no result: LGR2 antag)
C[N+](C)(C)C[C@H](O)CC(=O)[O-]	LMP1 NFkB inh 51.2 (no result: PAX8 inh HTS)
COc1ccc(S(=O)(=O)Nc2ccc3c(c2)C(=O)N(C)C[C@H](OC)[C@H](C)CN[C@H](C)CO3)cc1	none (no result: TROY signal inh, LMP1 NFkB inh, TWEAK Fn14 block)
COc1ccc(C(=O)Nc2nc3ccccc3s2)c(OC)c1	LGR2 antag 103, PAX8 inh HTS 106, TROY signal inh 85, EWS-Fli inh 91, LMP1 NFkB inh 85, TWEAK Fn14 block 105
CCN1C(=O)[C@@H]2[C@@H](c3ccc(SC4CCCCC4)cc3)N3CCCC[C@@]3(C(=O)OC)[C@@H]2C1=O	TROY signal inh 63.1, TWEAK Fn14 block 61.4 (no result: LGR2 antag)
COc1cc(OC)c2c(-c3cccc(-c4ccc(OC)c(F)c4)c3)cc(=O)oc2c1	PAX8 inh HTS 89
C[C@H]1CN([C@@H](C)CO)C(=O)c2cccc(NC(=O)C3CCOCC3)c2O[C@H]1CN(C)Cc1ccc(C(F)(F)F)cc1	none (no result: TROY signal inh, LMP1 NFkB inh, TWEAK Fn14 block)
Cc1[nH]c2ccccc2c1C(=O)C(C)OC(=O)c1ccc([N+](=O)[O-])o1 (configuration not stated)	PAX8 inh HTS 61.7
CCOC(=O)N1CCN(C(=O)c2ccc(Cn3c(=S)[nH]c4cc(OCC)c(OCC)cc4c3=O)cc2)CC1	LGR2 antag inconclusive, TROY signal inh 57.7
Cc1cc(NCCCN2CCOCC2)n2ncc(-c3ccc(Cl)cc3)c2n1	none (no result: LGR2 antag, EWS-Fli inh)
CCOC(=O)c1c(NC(=O)C2C3CCC(O3)C2C(=O)O)sc(C)c1-c1ccc(F)cc1 (configuration not stated)	LMP1 NFkB inh 80 (no result: LGR2 antag, PAX8 inh HTS, EWS-Fli inh)
COc1ccc(N(C(=O)CCl)C(C(=O)NCCc2ccccc2)c2cccs2)cc1Cl (configuration not stated)	PAX8 inh HTS 104, EWS-Fli inh 68, TWEAK Fn14 block 52
CO[C@H]1CN(C)C(=O)c2ccc(NS(=O)(=O)c3cn(C)cn3)cc2OC[C@H](C)NC[C@@H]1C	none (no result: PAX8 inh HTS, TROY signal inh, LMP1 NFkB inh, TWEAK Fn14 block)
Fc1ccc(NC(=S)N/N=C/c2ccc(F)c(F)c2)cc1	none
Cc1ccc(OCC(=O)c2cc(C)n(Cc3cccs3)c2C)c([N+](=O)[O-])n1	EWS-Fli inh 53.3
